How the values were obtained:
Test in all cases: DAPPL (digital affinity profiling via proximity ligation, sequencing); 10 mM Tris-HCl pH 7.5, 50 mM NaCl, 1 mM DTT, 4% glycerol, room temperature, 30 min; GST-TFs on glutathione beads, 16-mer random dsDNA library, 0.1% formaldehyde crosslink after washing; high values mean tight binding
[1] = target: T1, FLI1 (Homo sapiens, UniProt Q01543 1-452); conditions: protein: recombinant; tags: N-terminal GST; dsDNA, one strand shown
T1 sequence: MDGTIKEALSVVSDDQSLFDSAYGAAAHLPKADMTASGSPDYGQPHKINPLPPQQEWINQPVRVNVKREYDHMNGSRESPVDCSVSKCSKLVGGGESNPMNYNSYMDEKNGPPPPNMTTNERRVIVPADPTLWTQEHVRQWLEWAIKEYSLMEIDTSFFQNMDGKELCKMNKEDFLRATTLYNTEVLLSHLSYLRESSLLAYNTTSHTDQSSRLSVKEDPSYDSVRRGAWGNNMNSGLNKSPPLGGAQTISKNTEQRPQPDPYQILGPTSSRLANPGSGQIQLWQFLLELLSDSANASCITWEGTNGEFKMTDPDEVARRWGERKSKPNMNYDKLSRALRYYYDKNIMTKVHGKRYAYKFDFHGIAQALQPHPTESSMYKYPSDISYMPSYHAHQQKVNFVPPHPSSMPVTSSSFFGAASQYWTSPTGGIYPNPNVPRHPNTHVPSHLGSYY
Summary of the method: (§1)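 Human transcription factors carrying a GST fusion were produced in yeast, bound to glutathione beads, tagged with DNA barcodes and pooled together with a tag-only sample. Each pool was held with 200 nmole of a random double-stranded 16-mer DNA library in Tris/NaCl/DTT/glycerol buffer for 30 min at room temperature, then washed, crosslinked in 0.1% formaldehyde, proximity-ligated with BsaI/T4 ligase (1 h, 37 °C), PCR-amplified and sequenced on an Illumina NextSeq500. Binding signal is the read frequency of each hexamer for a given factor divided by its frequency in the tag-only sample.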

[2] = target: T2, ELK1 (Homo sapiens, UniProt P19419 1-428); conditions: protein: recombinant; tags: N-terminal GST; dsDNA, one strand shown
T2 sequence: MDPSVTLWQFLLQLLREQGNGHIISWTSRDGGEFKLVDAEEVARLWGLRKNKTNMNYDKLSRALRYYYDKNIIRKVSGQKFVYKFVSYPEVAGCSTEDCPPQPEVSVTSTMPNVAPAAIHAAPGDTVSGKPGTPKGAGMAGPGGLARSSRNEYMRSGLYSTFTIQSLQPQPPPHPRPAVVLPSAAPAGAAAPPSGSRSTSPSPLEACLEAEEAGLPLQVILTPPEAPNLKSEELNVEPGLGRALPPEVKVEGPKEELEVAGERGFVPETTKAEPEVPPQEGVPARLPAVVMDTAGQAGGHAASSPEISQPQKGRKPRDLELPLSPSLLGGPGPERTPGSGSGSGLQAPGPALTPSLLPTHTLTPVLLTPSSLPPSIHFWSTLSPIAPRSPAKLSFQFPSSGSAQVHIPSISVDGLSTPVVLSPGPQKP
Summary of the method: as §1

[3] = target: T3, GABPA (Homo sapiens, UniProt Q06546 1-454); conditions: protein: recombinant; tags: N-terminal GST; dsDNA, one strand shown
T3 sequence: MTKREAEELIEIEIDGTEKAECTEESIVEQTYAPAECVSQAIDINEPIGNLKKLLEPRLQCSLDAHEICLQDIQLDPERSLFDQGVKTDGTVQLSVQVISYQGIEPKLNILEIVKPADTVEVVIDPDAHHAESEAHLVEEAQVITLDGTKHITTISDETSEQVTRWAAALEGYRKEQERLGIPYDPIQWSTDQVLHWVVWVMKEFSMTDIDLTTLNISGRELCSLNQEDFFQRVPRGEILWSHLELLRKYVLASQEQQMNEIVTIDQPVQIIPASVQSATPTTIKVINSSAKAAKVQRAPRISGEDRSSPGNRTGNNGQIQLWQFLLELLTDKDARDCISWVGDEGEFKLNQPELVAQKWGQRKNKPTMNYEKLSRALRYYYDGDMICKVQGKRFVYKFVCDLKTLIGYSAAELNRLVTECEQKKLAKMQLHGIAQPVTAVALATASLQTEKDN
Summary of the method: as §1

[4] = target: T4, ERG (Homo sapiens, UniProt P11308 1-479); conditions: protein: recombinant; tags: N-terminal GST; dsDNA, one strand shown
T4 sequence: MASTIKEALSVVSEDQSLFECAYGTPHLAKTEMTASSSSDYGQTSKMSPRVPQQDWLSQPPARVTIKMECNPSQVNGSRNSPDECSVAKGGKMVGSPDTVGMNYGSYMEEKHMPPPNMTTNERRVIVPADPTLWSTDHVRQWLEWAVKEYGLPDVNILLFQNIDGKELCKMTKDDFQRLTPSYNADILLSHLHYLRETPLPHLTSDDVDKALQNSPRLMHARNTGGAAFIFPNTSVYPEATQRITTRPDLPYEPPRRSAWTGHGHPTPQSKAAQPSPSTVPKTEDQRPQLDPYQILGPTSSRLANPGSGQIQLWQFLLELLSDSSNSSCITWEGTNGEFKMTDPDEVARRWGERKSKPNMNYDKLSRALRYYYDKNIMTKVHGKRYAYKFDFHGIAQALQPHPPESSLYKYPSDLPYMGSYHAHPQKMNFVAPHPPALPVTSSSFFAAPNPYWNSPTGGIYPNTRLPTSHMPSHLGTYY
Summary of the method: as §1

[5] = target: ELF1 (Homo sapiens, UniProt P32519 1-619); conditions: protein: recombinant; tags: N-terminal GST; dsDNA, one strand shown
Summary of the method: as §1

[6] = target: T5, EHF (Homo sapiens, UniProt Q9NZC4 1-300); conditions: protein: recombinant; tags: N-terminal GST; dsDNA, one strand shown
T5 sequence: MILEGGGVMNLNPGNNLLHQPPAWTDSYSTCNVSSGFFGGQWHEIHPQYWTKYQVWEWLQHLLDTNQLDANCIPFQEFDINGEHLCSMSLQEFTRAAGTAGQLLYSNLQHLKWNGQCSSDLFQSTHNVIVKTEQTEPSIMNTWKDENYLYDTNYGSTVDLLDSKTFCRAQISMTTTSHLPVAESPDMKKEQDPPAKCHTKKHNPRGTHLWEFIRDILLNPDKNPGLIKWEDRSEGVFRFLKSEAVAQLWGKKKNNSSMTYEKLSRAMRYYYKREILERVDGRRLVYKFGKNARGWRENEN
Summary of the method: as §1

[7] = target: SPIB (Homo sapiens, UniProt Q01892 1-262); conditions: protein: recombinant; tags: N-terminal GST; dsDNA, one strand shown
Summary of the method: as §1

[8] = target: T6, ELK3 (Homo sapiens, UniProt P41970 1-407); conditions: protein: recombinant; tags: N-terminal GST; dsDNA, one strand shown
T6 sequence: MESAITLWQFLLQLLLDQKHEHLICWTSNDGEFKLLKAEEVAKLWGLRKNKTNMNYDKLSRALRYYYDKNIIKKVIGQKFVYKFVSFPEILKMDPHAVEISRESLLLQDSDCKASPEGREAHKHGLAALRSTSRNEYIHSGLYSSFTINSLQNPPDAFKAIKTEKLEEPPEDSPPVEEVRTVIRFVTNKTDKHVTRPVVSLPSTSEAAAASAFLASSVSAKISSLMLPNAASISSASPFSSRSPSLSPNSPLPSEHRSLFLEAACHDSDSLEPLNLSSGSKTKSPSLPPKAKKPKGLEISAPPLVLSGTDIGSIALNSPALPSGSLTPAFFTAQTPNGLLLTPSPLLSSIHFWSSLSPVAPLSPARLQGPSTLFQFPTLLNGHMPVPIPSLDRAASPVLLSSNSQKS
Summary of the method: as §1

[9] = target: T7, FEV (Homo sapiens, UniProt Q99581 1-238); conditions: protein: recombinant; tags: N-terminal GST; dsDNA, one strand shown
T7 sequence: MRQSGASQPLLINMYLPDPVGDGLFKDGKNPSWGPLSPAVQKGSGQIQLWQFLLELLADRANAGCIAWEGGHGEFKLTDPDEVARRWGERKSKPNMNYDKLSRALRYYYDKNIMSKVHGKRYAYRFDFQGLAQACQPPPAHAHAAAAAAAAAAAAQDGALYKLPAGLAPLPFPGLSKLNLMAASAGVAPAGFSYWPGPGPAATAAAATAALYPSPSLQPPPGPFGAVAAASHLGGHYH
Summary of the method: as §1

[10] = target: ETV5 (Homo sapiens, UniProt P41161 1-510); conditions: protein: recombinant; tags: N-terminal GST; dsDNA, one strand shown
Summary of the method: as §1

[11] = target: HSF1 (Homo sapiens, UniProt Q00613 1-529); conditions: protein: recombinant; tags: N-terminal GST; chain copies: 3; dsDNA, one strand shown
Summary of the method: as §1

[12] = target: T8, SPIC (Homo sapiens, UniProt Q8N5J4 1-248); conditions: protein: recombinant; tags: N-terminal GST; dsDNA, one strand shown
T8 sequence: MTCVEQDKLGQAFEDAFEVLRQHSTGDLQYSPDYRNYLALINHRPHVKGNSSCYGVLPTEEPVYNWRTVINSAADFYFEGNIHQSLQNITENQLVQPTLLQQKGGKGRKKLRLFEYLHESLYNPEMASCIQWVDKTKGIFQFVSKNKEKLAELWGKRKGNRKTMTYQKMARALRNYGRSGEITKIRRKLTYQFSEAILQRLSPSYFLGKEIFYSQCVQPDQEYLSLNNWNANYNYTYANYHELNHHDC
Summary of the method: as §1

[13] = target: ELF4 (Homo sapiens, UniProt Q99607 1-663); conditions: protein: recombinant; tags: N-terminal GST; dsDNA, one strand shown
Summary of the method: as §1

[14] = target: T9, ELK4 (Homo sapiens, UniProt P28324-2 1-405); conditions: protein: recombinant; tags: N-terminal GST; dsDNA, one strand shown
T9 sequence: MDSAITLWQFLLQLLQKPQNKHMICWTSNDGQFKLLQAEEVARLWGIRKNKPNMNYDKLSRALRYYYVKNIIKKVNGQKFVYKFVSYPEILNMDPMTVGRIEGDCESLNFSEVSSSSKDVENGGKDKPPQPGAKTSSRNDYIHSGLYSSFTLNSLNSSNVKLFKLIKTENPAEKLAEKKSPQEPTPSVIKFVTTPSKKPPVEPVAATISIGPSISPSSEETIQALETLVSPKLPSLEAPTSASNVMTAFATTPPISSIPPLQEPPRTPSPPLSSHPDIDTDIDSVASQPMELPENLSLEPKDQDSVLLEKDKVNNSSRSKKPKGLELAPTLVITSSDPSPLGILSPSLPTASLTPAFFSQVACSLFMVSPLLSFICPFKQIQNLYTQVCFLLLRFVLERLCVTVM
Summary of the method: as §1

[15] = target: T10, ETV2 (Homo sapiens, UniProt O00321 1-342); conditions: protein: recombinant; tags: N-terminal GST; dsDNA, one strand shown
T10 sequence: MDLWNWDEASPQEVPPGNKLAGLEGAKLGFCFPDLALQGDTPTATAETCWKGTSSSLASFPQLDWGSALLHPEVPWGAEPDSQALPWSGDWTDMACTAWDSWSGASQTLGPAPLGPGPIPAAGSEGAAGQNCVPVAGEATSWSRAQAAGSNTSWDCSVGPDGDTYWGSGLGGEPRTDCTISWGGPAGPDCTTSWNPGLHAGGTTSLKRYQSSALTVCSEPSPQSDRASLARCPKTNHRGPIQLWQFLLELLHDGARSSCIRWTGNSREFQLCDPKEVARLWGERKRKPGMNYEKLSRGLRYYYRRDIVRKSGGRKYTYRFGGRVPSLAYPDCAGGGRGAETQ
Summary of the method: as §1

[16] = target: ETV1 (Homo sapiens, UniProt P50549 1-477); conditions: protein: recombinant; tags: N-terminal GST; dsDNA, one strand shown
Summary of the method: as §1

[17] = target: SPI1 (Homo sapiens, UniProt P17947 1-270); conditions: protein: recombinant; tags: N-terminal GST; dsDNA, one strand shown
Summary of the method: as §1

Chain of HSF1 (Q00613 whole entry): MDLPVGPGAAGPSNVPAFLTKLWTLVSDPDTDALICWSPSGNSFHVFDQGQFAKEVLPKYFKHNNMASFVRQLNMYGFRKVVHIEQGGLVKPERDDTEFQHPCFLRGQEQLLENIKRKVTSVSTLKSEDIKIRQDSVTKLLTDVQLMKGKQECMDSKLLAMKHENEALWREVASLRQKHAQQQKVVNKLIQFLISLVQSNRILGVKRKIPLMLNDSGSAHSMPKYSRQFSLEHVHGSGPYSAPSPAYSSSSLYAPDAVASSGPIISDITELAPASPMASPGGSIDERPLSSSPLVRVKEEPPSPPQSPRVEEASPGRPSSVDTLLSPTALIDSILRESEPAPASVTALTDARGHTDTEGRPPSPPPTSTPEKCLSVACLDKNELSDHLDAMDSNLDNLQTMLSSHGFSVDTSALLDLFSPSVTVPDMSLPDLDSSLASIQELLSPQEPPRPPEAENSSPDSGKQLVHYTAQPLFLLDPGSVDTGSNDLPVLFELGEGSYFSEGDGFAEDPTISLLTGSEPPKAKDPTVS
Chain of ELF1 (P32519 whole entry): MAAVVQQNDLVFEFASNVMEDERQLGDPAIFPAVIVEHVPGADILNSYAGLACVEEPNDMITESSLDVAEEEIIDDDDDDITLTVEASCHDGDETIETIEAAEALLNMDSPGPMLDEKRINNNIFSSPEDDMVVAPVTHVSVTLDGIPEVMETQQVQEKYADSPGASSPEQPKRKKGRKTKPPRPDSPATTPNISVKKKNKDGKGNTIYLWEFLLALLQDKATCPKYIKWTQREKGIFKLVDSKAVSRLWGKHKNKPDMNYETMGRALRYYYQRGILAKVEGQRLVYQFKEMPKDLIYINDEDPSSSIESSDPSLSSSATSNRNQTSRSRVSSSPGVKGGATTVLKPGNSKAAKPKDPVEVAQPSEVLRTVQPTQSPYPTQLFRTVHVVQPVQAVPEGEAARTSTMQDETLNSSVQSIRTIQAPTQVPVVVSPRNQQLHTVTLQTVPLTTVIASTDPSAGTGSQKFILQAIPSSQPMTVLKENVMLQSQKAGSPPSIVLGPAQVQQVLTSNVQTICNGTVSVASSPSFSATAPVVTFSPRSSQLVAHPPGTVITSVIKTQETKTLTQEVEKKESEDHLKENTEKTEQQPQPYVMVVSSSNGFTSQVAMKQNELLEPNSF
Chain of ETV1 (P50549 whole entry): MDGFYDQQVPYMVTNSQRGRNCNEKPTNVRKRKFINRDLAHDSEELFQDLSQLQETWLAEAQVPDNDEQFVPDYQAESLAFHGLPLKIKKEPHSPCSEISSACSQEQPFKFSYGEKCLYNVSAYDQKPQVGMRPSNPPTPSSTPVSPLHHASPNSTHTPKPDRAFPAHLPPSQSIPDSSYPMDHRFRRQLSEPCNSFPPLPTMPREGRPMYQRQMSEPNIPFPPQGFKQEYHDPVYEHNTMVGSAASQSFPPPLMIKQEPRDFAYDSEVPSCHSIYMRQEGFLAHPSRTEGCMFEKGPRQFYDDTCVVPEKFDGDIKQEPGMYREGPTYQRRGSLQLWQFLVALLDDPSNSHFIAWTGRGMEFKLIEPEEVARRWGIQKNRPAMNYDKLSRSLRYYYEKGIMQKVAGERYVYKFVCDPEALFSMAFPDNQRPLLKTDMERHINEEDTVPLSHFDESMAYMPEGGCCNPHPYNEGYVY
Chain of ELF4 (Q99607 whole entry): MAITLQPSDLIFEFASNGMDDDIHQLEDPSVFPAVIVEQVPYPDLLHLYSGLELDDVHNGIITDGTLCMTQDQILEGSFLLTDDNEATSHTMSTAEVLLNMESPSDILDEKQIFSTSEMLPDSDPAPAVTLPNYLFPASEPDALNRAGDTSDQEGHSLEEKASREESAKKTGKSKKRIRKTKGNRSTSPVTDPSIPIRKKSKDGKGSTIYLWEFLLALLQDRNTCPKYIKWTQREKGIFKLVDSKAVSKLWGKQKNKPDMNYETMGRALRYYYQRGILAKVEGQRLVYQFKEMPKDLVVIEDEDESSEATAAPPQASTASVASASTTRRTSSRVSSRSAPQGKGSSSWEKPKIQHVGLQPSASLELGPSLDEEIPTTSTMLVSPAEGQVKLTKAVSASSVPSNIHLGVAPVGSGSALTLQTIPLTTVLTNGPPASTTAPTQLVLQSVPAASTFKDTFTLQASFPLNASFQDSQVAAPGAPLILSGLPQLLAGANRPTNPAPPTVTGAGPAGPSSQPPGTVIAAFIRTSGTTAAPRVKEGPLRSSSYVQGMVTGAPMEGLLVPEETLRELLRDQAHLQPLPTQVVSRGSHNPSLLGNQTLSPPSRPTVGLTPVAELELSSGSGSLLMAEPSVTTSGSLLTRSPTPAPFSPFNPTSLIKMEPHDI
Chain of ETV5 (P41161 whole entry): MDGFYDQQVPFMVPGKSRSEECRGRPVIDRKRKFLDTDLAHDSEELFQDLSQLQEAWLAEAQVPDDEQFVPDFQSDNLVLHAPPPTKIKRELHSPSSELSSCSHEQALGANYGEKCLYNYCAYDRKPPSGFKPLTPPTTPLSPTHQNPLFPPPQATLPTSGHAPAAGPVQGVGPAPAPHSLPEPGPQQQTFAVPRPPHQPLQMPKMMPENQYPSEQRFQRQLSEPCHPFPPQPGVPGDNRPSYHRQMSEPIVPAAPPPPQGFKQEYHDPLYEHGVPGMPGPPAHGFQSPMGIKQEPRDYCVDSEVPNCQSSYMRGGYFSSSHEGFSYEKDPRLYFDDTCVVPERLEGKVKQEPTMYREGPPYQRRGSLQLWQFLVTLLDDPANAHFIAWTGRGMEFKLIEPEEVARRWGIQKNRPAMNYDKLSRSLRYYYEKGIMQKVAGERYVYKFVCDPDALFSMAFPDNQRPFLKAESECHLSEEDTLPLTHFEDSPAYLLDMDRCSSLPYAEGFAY
Chain of SPIB (Q01892 whole entry): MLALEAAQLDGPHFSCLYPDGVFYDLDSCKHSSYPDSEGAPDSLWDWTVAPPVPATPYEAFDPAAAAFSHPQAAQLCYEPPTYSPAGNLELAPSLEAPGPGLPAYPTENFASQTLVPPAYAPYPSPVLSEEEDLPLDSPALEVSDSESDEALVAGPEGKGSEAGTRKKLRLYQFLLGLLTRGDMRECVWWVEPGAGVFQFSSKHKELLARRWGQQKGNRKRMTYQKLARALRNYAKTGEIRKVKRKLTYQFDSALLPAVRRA

Sequence	binding signal [1]	binding signal [2]	binding signal [3]	binding signal [4]	binding signal [5]	binding signal [6]	binding signal [7]	binding signal [8]	binding signal [9]	binding signal [10]	binding signal [11]	binding signal [12]	binding signal [13]	binding signal [14]	binding signal [15]	binding signal [16]	binding signal [17]
CGACGA	1.19 fold enrichment (6-mer frequency, TF over GST control)	1.03 fold enrichment (6-mer frequency, TF over GST control)	1.11 fold enrichment (6-mer frequency, TF over GST control)	1.18 fold enrichment (6-mer frequency, TF over GST control)	1.09 fold enrichment (6-mer frequency, TF over GST control)	1.14 fold enrichment (6-mer frequency, TF over GST control)	1.2 fold enrichment (6-mer frequency, TF over GST control)	1.2 fold enrichment (6-mer frequency, TF over GST control)	1.1 fold enrichment (6-mer frequency, TF over GST control)	1.15 fold enrichment (6-mer frequency, TF over GST control)	1.16 fold enrichment (6-mer frequency, TF over GST control)	1.2 fold enrichment (6-mer frequency, TF over GST control)	1.17 fold enrichment (6-mer frequency, TF over GST control)	1.08 fold enrichment (6-mer frequency, TF over GST control)	1.01 fold enrichment (6-mer frequency, TF over GST control)	1.07 fold enrichment (6-mer frequency, TF over GST control)	
CTGGAC	1.16 fold enrichment (6-mer frequency, TF over GST control)	1.07 fold enrichment (6-mer frequency, TF over GST control)	1.17 fold enrichment (6-mer frequency, TF over GST control)	1.13 fold enrichment (6-mer frequency, TF over GST control)	1.12 fold enrichment (6-mer frequency, TF over GST control)	1.13 fold enrichment (6-mer frequency, TF over GST control)	1.05 fold enrichment (6-mer frequency, TF over GST control)		1.1 fold enrichment (6-mer frequency, TF over GST control)	1.18 fold enrichment (6-mer frequency, TF over GST control)	1.23 fold enrichment (6-mer frequency, TF over GST control)	1.1 fold enrichment (6-mer frequency, TF over GST control)	1.19 fold enrichment (6-mer frequency, TF over GST control)	1.11 fold enrichment (6-mer frequency, TF over GST control)	1.2 fold enrichment (6-mer frequency, TF over GST control)	1.09 fold enrichment (6-mer frequency, TF over GST control)	1.08 fold enrichment (6-mer frequency, TF over GST control)
